Bioassay records deposited in PubChem by several laboratories.
dFosB activator = activators of mouse delta FosB homodimer; P13346; purified delta FosB, TAMRA-CDK5 oligo fluorescence polarization; percent of positive-control signal above neutral wells; 340,000 compounds, 0.99% hits; activation, % at 25 µM;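 active = mean activation above about 17%, with every replicate also reaching it, limit read from the data, passing the limit was not always enough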
Target sequence (P13346 whole entry, looked up): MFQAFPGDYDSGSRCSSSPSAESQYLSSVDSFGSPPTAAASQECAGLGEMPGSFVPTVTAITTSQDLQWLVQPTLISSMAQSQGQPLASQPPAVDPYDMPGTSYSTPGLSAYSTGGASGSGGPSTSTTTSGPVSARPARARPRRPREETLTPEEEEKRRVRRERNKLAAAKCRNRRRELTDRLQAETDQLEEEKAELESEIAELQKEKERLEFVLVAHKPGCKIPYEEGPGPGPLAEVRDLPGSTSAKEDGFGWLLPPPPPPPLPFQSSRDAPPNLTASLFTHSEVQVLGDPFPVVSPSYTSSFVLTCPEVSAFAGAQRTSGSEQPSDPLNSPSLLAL
UBC13 inh = human UBC13 polyubiquitination inhibition. 330,000 compounds, 0.47% hits. inhibition, % at 20 µM. P61088. UBC13 polyubiquitin chain formation, TR-FRET. AID 485273; in the data active = inhibition above about 45%, passing the limit was not always enough
Target sequence (P61088 whole entry, looked up): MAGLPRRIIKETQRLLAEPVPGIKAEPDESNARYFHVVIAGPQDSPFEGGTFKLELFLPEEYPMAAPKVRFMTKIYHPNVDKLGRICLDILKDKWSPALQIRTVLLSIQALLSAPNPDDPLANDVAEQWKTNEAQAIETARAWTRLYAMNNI
NALP1 yeast inh = inhibitors of NALP1 inflammasome in yeast; S. cerevisiae NALP1/ASC/caspase-1 growth, X-gal OD620, 72 h; inhibition, % at 10 µM; 280,000 compounds, 0.61% hits; in the data active = inhibition mostly above about 24%, no sharp cut-off; inactive = mostly below about 32%
Yeast superoxide = yeast age-related superoxide inhibition as caloric restriction mimetic; superoxide response (% of plate mean), % at 10 µM; S. cerevisiae aged cells, superoxide DHE fluorescence; stronger effect = lower value; 330,000 compounds, 0.18% hits; AID 2690;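 active = superoxide response under a set limit, about three screen SD below normal, cut at about 65% in these data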;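 note: yeast aged for seven days with compound at 30 °C before DHE staining; 100% = average MFI of all compound-treated wells on the plate with controls excluded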
NR3A LBD binder = modulates the human NR3A ligand-binding domain; NR3A LBD differential scanning fluorimetry, Tm shift; 0% = protein alone, 100% = glycine-bound protein; Tm shift relative to glycine control, % at 25 µM; 340,000 compounds, 2.5% hits; AID 1259313;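 active = melting temperature shift of at least 10% of the positive control shift, at one fixed dose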
Numbers without * were called inactive; . = no result given. An excerpt weighted towards active compounds, which were near 4.3% of everything screened.

SMILES	dFosB activator	UBC13 inh	NALP1 yeast inh	Yeast superoxide	NR3A LBD binder
COc1cc(/C=N/NC(=O)CC2(C)OCCO2)cc(Br)c1O	2	2	2	86	37*
Cc1ccc(NC(=O)Nc2nnc(CSCCOc3ccc(Cl)cc3)s2)cc1	8	-11	18	105	1
O=C(N/N=C/c1cc(Br)c(O)c(Br)c1)c1cc2c(ccc3ccccc32)o1	-19	-6	7	112	7
Cc1oc(-c2ccccc2)cc1C(=O)Nc1ccc2ccccc2c1	1	-11	30	110	15*
Cc1ccc(CNS(=O)(=O)c2ccc3c(c2)NC(=O)C(C)S3)cc1 (stereo not given)	-9	12	9	128	2
CS(=O)(=O)c1ccc(C(=O)Nc2ccc(-c3nc4ccccc4[nH]3)cc2)cc1	3	-8	-5	118	32*
COc1ccc(NC(=O)c2cc3ccc(O)cc3o/c2=N\O)cc1	-5	-7	9	103	36*
O=C(Nc1ccccc1)Nc1ccc(F)c([N+](=O)[O-])c1	0	2	36	107	26*
COc1ccc(CC(=O)OCC(=O)c2ccc(S(=O)(=O)N3CCCCC3)cc2)cc1	-6	2	.	112	-1
C=C1C(=O)C=C2CN(C(=O)c3ccccc3)[C@@](Cc3ccc(F)cc3)(C(=O)OC)[C@@H]12	9	-25	63*	110	12*
CCN(c1ccc(OCC(=O)OCC(=O)c2c(N)n(C)c(=O)n(C)c2=O)cc1)S(=O)(=O)c1ccccc1	-13	-7	2	120	-7
COC(=O)c1ccc2c(=O)n(Cc3ccc(C(=O)NCCCN4CCC(C)CC4)cc3)c(=S)[nH]c2c1	1	-5	-1	84	0
CSc1nc(Oc2ccccc2)c2sccc2n1	-6	6	21	97	-1
O=C(Nc1ccc(F)cc1)c1oc2ccccc2c1NC(=O)C1CC1	-5	2	31	99	-6
COc1ccc(N=Cc2ccc[nH]2)cc1	1	-8	36*	86	1
COc1ccc(/C=C/C(=O)NCC(=O)N/N=C(/C)c2ccco2)cc1	-2	-12	20	91	14*
C/C(=N/Nc1ccc([N+](=O)[O-])cc1)c1ccc(C)cc1C	1	-9	46	102	24*
O=C(Nc1cccs1)Nc1ccc(Br)cc1F	5	9	31	103	21*
O=C1c2ccc(-c3ccc(Cl)c(C(F)(F)F)c3)cc2S(=O)(=O)c2cccc(C(=O)N3CCN(c4ccc(Cl)cn4)CC3)c21	-3	-40	.	86	0
O=C(NCCc1c[nH]c2ccccc12)c1cncc(Br)c1	-3	0	0	91	-3
CCOC(=O)N1CCN(C(=O)C(NC(=O)c2ccc(C(C)(C)C)cc2)C(C)C)CC1 (stereo not given)	-6	1	.	75	0
Cc1ccc(-n2nnnc2SCC(=O)N(CC(C)C)c2c(N)n(CC(C)C)c(=O)[nH]c2=O)cc1	-21	-5	-14	118	-2
CCOC(=O)N1CCN(C(=O)c2cn(CC)c3ccc(S(=O)(=O)N4CC(C)CC(C)C4)cc3c2=O)CC1 (stereo not given)	-5	8	8	86	-1
CCOC(=O)c1ccc2nc(Nc3nc4ccc(F)cc4s3)sc2c1	2	26	-3	97	28*
Cc1occc1C(=O)Nc1ccc2ccccc2c1	-2	6	30	91	24*
SMILES	dFosB activator	UBC13 inh	NALP1 yeast inh	Yeast superoxide	NR3A LBD binder
Cc1cccc(NC(=O)/C=C/c2ccc([N+](=O)[O-])s2)c1	-1	.	30	100	12*
CNC(=S)NNC(=O)c1cc(C(C)(C)C)nn1Cc1ccc(F)cc1	-3	4	-10	106	1
O=C(CSc1ccc([N+](=O)[O-])cc1)Nc1cccc(S(=O)(=O)Nc2ccccc2F)c1	10	2	-11	94	24*
CNc1nc(=S)[nH]c2ccccc12	2	-6	-2	90	2
C/C(=N\Nc1ccc([N+](=O)[O-])cc1)c1ccc(C#N)cc1	4	-42	-4	93	9
CC(OC(=O)c1cnccn1)C(=O)c1ccccc1 (stereo not given)	2	-4	.	97	0
COc1ccc(-c2cc(C(=O)NCc3cccnc3)no2)cc1	-5	-4	-2	108	-1
CCCCOC(=O)c1ccc(NC(=O)/C=C/c2cccs2)cc1	-24	-5	36	74	19*
CC1CC(C)CN(C(=O)CSc2nnc(N)s2)C1 (stereo not given)	4	3	8	97	-1
COc1ccc(OC)c(-c2cc(C(=O)Nc3ccccc3C(N)=O)c3ccccc3n2)c1	.	5	.	116	11*
COc1cccc(C(C(=O)NC2CCCC2)N(C(=O)CNC(=O)c2ccco2)c2cccnc2)c1 (stereo not given)	-1	-6	18	113	0
COc1cc(NC(=O)c2ccc(OC)c([N+](=O)[O-])c2)ccc1NC(=O)c1cccs1	-4	3	9	117	38*
COc1cc(/C=C2\C(=O)N(c3ccc(NC(C)=O)cc3)N=C2c2ccccc2)ccc1O	-8	-171	7	97	3
O=C(Nc1cccc(-c2nc3ccccc3[nH]2)c1)c1cccc(NC(=O)c2ccco2)c1	-39	6	-2	94	20*
Cc1ccc(S(=O)(=O)N2CCN(CCc3ccncc3)CC2)cc1	-1	4	.	93	11*
CC1(C)Cc2c(sc(NC(=O)c3ccc(C(=O)c4ccccc4)cc3)c2C(N)=O)C(C)(C)N1	44*	35	18	109	-8
O=C1NN(c2ccccc2)C(=O)/C1=C\c1ccc(-c2cc([N+](=O)[O-])ccc2O)o1	-3	-158	3	.	23*
Cc1[nH]n(C(N)=S)c(=O)c1N=Nc1ccccc1C(F)(F)F	-7	-1	2	82	10*
Cc1ccc(-c2csc(Nc3ccc(S(N)(=O)=O)cc3)n2)o1	-6	11	5	99	5
O=C(/C=C/c1ccccc1)NC(NC(=S)Nc1cccc(O)c1)C(Cl)(Cl)Cl (stereo not given)	7	-2	5	80	21*
Cc1ccccc1NC(=O)COC(=O)c1ccc(CSc2ccc(Cl)cc2)cc1	1	-10	18	116	12*
COc1cccc(N2CCN(c3nc(-c4ccccc4C)cc(=O)[nH]3)CC2)c1	3	-3	7	105	3
C/C(=N/Nc1ccc([N+](=O)[O-])cc1)c1c[nH]c2ccccc12	-9	-173	-2	100	29*
Cc1noc(C)c1COc1ccc(C(=O)N2CCN(c3cccc(Cl)c3)CC2)cc1	-11	1	.	.	4
COc1ccccc1Nc1nc(-c2ccc([N+](=O)[O-])cc2)nc2ccccc12	0	0	.	95	39*
COC(=O)c1nnn(-c2ccccc2)c1N	2	8	-31	91	-2
C=CCn1c(N)c(C(=O)OCCC)c2nc3ccccc3nc21	2	12	25	103	-3
